Compound activity as filed in PubChem BioAssay.
hgDAF12 agonist = H. glycines DAF-12 receptor agonists, primary screen, cell-based, luminescence, HEK293, GAL4 fusion, UAS-luciferase | 370,000 tested, 1.8% active | AID 687014, 2013 | activation, % at 6.8 µM | HEK293 GAL4-hgDAF12 UAS-luciferase reporter, agonist luminescence; normalized to butyrate control | Nuclear hormone receptor DAF-12 (Heterodera glycines), GAL4 fusion;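 active means activation above a cutoff set at the mean of all screened compounds plus 3 SD, cut at about 10% in these data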;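 further: 0% = DMSO wells and 100% = sodium butyrate wells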
DAX1 inh-1 = DAX1 (NR0B1) inhibitors, primary screen, cell-based, HEK293, Gal4-DAX1, luciferase luminescence; Nuclear receptor subfamily 0 group B member 1 (Homo sapiens), P51843; HEK293 Gal4-DAX1 luciferase reporter; inhibition, % at 6.75 µM; 340,000 tested, 0.99% active;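 active means inhibition above the mean over all tested compounds plus 3 SD, cut at about 4.2% in these data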;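 further: 0% = DAX1-transfected cells with DMSO and 100% = empty-vector control cells with DMSO; inhibition shows as a rise in luminescence from relieved DAX1 repression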
Target sequence (P51843 207-470 limits assumed): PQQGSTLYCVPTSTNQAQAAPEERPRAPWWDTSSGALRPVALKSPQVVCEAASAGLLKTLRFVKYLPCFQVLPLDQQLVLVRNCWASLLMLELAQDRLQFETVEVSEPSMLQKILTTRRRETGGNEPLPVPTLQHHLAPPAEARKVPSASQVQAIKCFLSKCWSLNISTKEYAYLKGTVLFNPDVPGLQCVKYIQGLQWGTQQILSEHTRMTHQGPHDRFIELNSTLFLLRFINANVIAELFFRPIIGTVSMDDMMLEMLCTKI
DAX1 inh-2 = DAX1 (NR0B1) inhibitors on StAR promoter, primary screen, cell-based, luminescence, SF-1 (NR5A1), full-length DAX-1 | HEK293T StAR-luciferase reporter, SF-1/DAX-1 repression relief | inhibition, % at 6.8 µM | 370,000 tested, 1.1% active;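 active means inhibition above the mean over all tested compounds plus 3 SD, cut at about 3.6% in these data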;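 further: 0% = DAX-1 cells with DMSO and 100% = cells lacking DAX-1 with DMSO; higher inhibition means more luminescence from relief of DAX-1 repression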
hcDAF-12 act = H. contortus DAF-12 nuclear receptor activators, primary screen, cell-based, luminescence, HEK293, lit1-tk-luc reporter; HEK293 hcDAF-12 lit1-tk-luc reporter; 0% DMSO, 100% Δ7-dafachronic acid; activation, % at 6.8 µM; 370,000 tested, 1.4% active; AID 652067, 2013;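 active means activation above the mean of all tested compounds plus 3 SD, cut at about 5.5% in these data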;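 further: 100% = response to 3 µM Δ7-dafachronic acid high control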
SMARCA2 activ = SMARCA2 (BRM) function activators, primary screen, cell-based, luminescence, high throughput. MG213 cells, MMTV-luciferase reporter, dexamethasone, overnight. activation, % at 9.1 µM. 370,000 tested, 1% active. AID 652017, 2013; in the data active means activation above about 7.8%;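 further: 0% = vehicle wells and 100% = reference activator wells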
ssDAF-12 act = S. stercoralis DAF-12 nuclear receptor activators, primary screen, cell-based, luminescence, HEK293, GRIP1 co-expression, lit1-tk-luc | AID 652126, 2013 | Nuclear hormone receptor DAF-12 (Strongyloides stercoralis) | activation, % at 6.8 µM | HEK293 ssDAF-12/GRIP1 lit1-tk-luc reporter; % of 3 µM dafachronic acid response | 370,000 tested, 1% active;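 active means activation above the mean over all tested compounds plus 3 SD, cut at about 0.9% in these data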;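 further: 0% = DMSO-only wells and 100% = 3 µM delta7-dafachronic acid wells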
SMARCA2 act conf = SMARCA2 (BRM) function activators, confirmation, cell-based, luminescence, triplicate. MG213 cells, MMTV-luciferase with dexamethasone, overnight; MG213 cells expressing E1A, Rb sequestered; DMSO wells 0%, reference activator 100%. shares compounds with SMARCA2 activ. activation, % at 9.1 µM. 3,500 tested, 30% active;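 active means activation above its plate's cutoff, the mean activation of tested wells plus 3 SD, cut at about 7.9% in these data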
VP16 Luc act = GAL4-VP16 luciferase reporter activation, counter-screen for SMARCA2 (BRM) activator project, cell-based, pG5luc, luminescence, high throughput. shares compounds with SMARCA2 activ. HEK293 GAL4-VP16 pG5luc reporter; scaled: DMSO wells 0%, SAHA wells 100%. activation, % at 9.1 µM. 3,500 tested, 41% active. AID 686939, 2013;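 active means activation above the solvent-only control well mean plus 3 SD, averaged across control plates, cut at about 5.2% in these data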
* hit, by the source's call; . = not tested or not shown. The list is not random: actives were taken first. Their share in the collection is about 4.8%.

SMILES	hgDAF12 agonist	DAX1 inh-1	DAX1 inh-2	hcDAF-12 act	SMARCA2 activ	ssDAF-12 act	SMARCA2 act conf	VP16 Luc act
Cc1ccccc1N=C1Nc2ccccc2N[C@]12C[C@H]1CCC(=O)N3CC[C@@H](C2)[C@@H]13	2	0	1	3	2	0	.	.
CCOC(=O)[C@]12CCC=C1N(Cc1ccccc1)C(=O)[C@H](CC(=O)NCCc1ccccc1OC)C2	0	.	2	-1	10*	0	-3	-1
CNC(=O)c1ccsc1NC(=O)c1sc2ccccc2c1Cl	4	1	-1	2	11*	-1	12*	7.5*
COc1ccc(C)cc1Cn1nnc2ccccc21	0	1	0	-2	-1	-1	.	.
Cc1ccc(CN(Cc2ccco2)C(=S)NCC(=O)O)cc1	1	0	0	-2	-1	0	.	.
COc1cccc(/C(O)=C2\C(=O)C(=O)N(c3ccccn3)C2c2ccccc2OC)c1 (stereo unspecified)	-1	2	0	1	0	-1	.	.
COC(=O)C1CCN(c2cnccn2)CC1	1	0	1	-2	-2	0	.	.
Cn1c(=O)c([N+](=O)[O-])c(NCCc2ccccc2)c2ccccc21	-2	-2	-1	1	12*	-1	1	-1
Cc1cccc(NC(=O)CN2C(=O)NC3(CCCC3)C2=O)n1	-1	2	1	1	0	-1	.	.
COc1ccc(CCNC(=O)C(=O)N/N=C/c2cccs2)cc1OC	3	0	-1	-1	14*	-2	-1	-1
O=c1nccc(N/N=C/c2ccccc2)[nH]1	8	-1	0	3	8.2*	0	6	4
COc1cccc(C(=O)Nc2cccc(-c3ccc(N4CCOCC4)nn3)c2)c1OC	5	-2	1	1	12*	-1	11*	15*
Cn1c(Cn2c(=O)sc3ccccc32)nnc1SCC(=O)N1CCCC1	-2	1	0	3	-2	-1	.	.
COc1ccc(/C=C(/NC(=O)c2ccc(C)cc2)C(=O)N2CCCC2)cc1OC	2	0	0	-1	-1	-1	.	.
Cc1ccc(/C=C2/NC(=O)[C@H](C)NC2=O)cc1	1	0	1	1	8.4*	-1	2	3
COc1ccccc1N1CCN(C(=O)C2CCN(S(=O)(=O)c3ccc(F)cc3)CC2)CC1	-2	0	-1	0	8.8*	-1	1	0
O=C(COC(=O)c1ccccc1C(=O)c1ccc(Cl)c([N+](=O)[O-])c1)NC1CCCCCC1	1	1	0	-1	9.4*	-2	-13	-1
Nc1nc(Nc2ccccc2)sc1C(=O)c1ccccc1	7	-1	1	-2	11*	-2	12*	8.1*
CC(C)=CCNc1ncnc2c1c(C#N)cn2C1OC(CO)C(O)C1O (stereo unspecified)	-1	1	-2	-1	41*	-2	59*	0
Cc1ccc(NC(=O)NCc2ccncc2)cc1Cl	5	-1	-1	-1	2	-2	.	.
C=CCOC(=O)c1sc(NC(=O)c2ccco2)nc1C	11*	2	3	5	8.0*	0	18*	6.7*
O=C(NC1CC1)C1CC(=O)N(c2ccccc2)C1 (stereo unspecified)	1	-1	1	-1	2	-1	.	.
CCN(CC)CCOc1c(Br)ccc2c1sc1nc3n(c(=O)c12)CCC3	6	3	0	1	5	0	.	.
CCOC(=O)C1CCN(C(=O)c2cc3c(ccc4ccccc43)o2)CC1	5	1	4.1*	2	9.0*	-1	11*	7.3*
COc1cc(C=NN=c2sc3ccccc3n2C)ccc1OCCO	12*	.	2	-1	11*	0	10*	12*
SMILES	hgDAF12 agonist	DAX1 inh-1	DAX1 inh-2	hcDAF-12 act	SMARCA2 activ	ssDAF-12 act	SMARCA2 act conf	VP16 Luc act
CCCn1c(N)c(N(CCOC)C(=O)c2cc3c(s2)CCC(CC)C3)c(=O)[nH]c1=O (stereo unspecified)	-1	0	-1	0	-1	-2	.	.
COc1ccc(/C=C2/CCc3ccccc3C2=O)cc1CN1CCOCC1	-1	-2	-1	0	8.0*	0	4	2
C=CCn1c(C)cc(C(=O)COC(=O)c2n[nH]c(=O)c3ccccc23)c1C	8	0	2	1	5	-1	.	.
CCCSc1ccc([C@@H]2[C@H]3C(=O)N(CC)C(=O)[C@H]3[C@]3(C(=O)OC)CCCN23)cc1OC	2	0	0	-2	-2	-1	.	.
Cc1ccc(C(=O)N/N=C/c2ccoc2)cc1C	-1	1	1	1	0	-1	.	.
C=CS(=O)(=O)c1c2cc(OC)ccc2nc2ccc(OC)cc12	0	-2	-1	-1	15*	-1	-9	13*
CCOC(=O)c1sc(=S)n(-c2cc(F)ccc2F)c1N	-1	0	-1	-1	-5	-1	.	.
CCOC(=O)C1CCCN(C(=O)C(C)(C)Oc2ccc(Cl)cc2)C1 (stereo unspecified)	-3	0	0	-2	3	-1	.	.
Cc1ccccc1NC(=S)N(Cc1ccco1)C(C)c1cccs1 (stereo unspecified)	1	1	0	0	11*	-1	-4	-1
O=C1C(Sc2ccccc2)=C[C@@]2(O)CC[C@@H](O)[C@]1(Sc1ccccc1)[C@H]2O	-1	.	-1	-1	12*	-1	10*	2
N#C/C(=C\c1ccc(O)c(O)c1)C(=O)Nc1ccccc1	-1	1	1	0	9.8*	-1	0	4
O=C(CCSc1ccc(Cl)cc1)N1CCN(c2ncccn2)CC1	3	2	1	2	9.3*	0	4	5
